Read-out in assay [1]: Monokine induced gamma interferon (MIG), CXCL9 (gene 4283)
Briefly: BSK_KF3CT_MIG: BioMAP Diversity Plus: KF3CT Assay for Monokine induced gamma interferon (MIG) Biomarker Activity (AID 2284248). The settings on record: primary human keratinocytes with fibroblasts. The method, boiled down:
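ELISA read-out of MIG after 24 h chemical exposure of human skin primary co-culture (keratinocytes, foreskin fibroblasts). Gain of signal relative to DMSO negative control was analysed.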

Read-out in assay [2]: Vascular cell adhesion molecule 1 (VCAM1), VCAM1 (gene 7412)
The assay is described as follows: BSK_BF4T_VCAM1: BioMAP Diversity Plus: BF4T Assay for Vascular cell adhesion molecule 1 (VCAM1) Biomarker Activity (AID 2284249). Conditions: primary human bronchial epithelial cells with fibroblasts. A digest of the protocol:
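Human bronchial epithelial cell and dermal fibroblast co-culture exposed 24 h. VCAM-1 measured by ELISA; parallel SRB total-protein staining for cytotoxicity. Fitted in positive direction relative to DMSO.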

Read-out in assay [3]: Macrophage Inflammatory Protein-1 Alpha (MIP1a), CCL3 (gene 6348)
The assay is described as follows: BSK_IMphg_MIP1a: BioMAP Diversity Plus: IMphg Assay for Macrophage Inflammatory Protein-1 Alpha (MIP1a) Biomarker Activity (AID 2284255). The settings on record: primary human endothelial cells with macrophages. A digest of the protocol: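 Co-culture of human venular endothelial cells and macrophages exposed to compounds for 24 h; MIP-1a measured by ELISA relative to DMSO. Cytotoxicity assessed in parallel cultures by sulforhodamine B total-protein staining at 560 nm.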

Read-out in assay [4]: Plasminogen activator inhibitor-1 (PAI1), SERPINE1 (gene 5054)
Briefly: BSK_MyoF_PAI1: BioMAP Diversity Plus: MyoF Assay for Plasminogen activator inhibitor-1 (PAI1) Biomarker Activity (AID 2284256).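 As to outcome: PAI-1 protein level measured by ELISA in fibroblast cultures; PAI-1 read 24 h after compound addition.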 Conditions: primary human lung fibroblasts. The method, boiled down:
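MyoF lung fibroblasts, human primary; compound 24 h; PAI-1 ELISA; positive-direction fit vs DMSO baseline; parallel SRB total-protein staining for cytotoxicity.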

Read-out in a further assay: CD69, CD69 (gene 969)
The assay is described as follows: BSK_IMphg_CD69: BioMAP Diversity Plus: IMphg Assay for CD69 Biomarker Activity (AID 2284257). The settings on record: primary human endothelial cells with macrophages. The method, boiled down:
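Human venular endothelial cells co-cultured with macrophages; CD69 quantified by ELISA 24 h after compound addition. Activity fitted in the positive direction relative to DMSO baseline; cytotoxicity tracked in parallel cultures via SRB total-protein staining.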

Read-out in assay [5]: Eotaxin 3, CCL26 (gene 10344)
Briefly: BSK_BF4T_Eotaxin3: BioMAP Diversity Plus: BF4T Assay for Eotaxin 3 Biomarker Activity (AID 2284258). The settings on record: primary human bronchial epithelial cells with fibroblasts. The method, boiled down: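 Co-culture of human bronchial epithelial cells and dermal fibroblasts, exposed to chemicals for 24 h versus DMSO. Eotaxin-3 quantified by ELISA; cytotoxicity checked in parallel cultures by sulforhodamine B total-protein staining.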

Read-out in assay [6]: Monocyte Chemoattractant Protein-1 (MCP1), CCL2 (gene 6347)
Briefly: BSK_BF4T_MCP1: BioMAP Diversity Plus: BF4T Assay for Monocyte Chemoattractant Protein-1 (MCP1) Biomarker Activity (AID 2284259). Conditions: primary human bronchial epithelial cells with fibroblasts. The method, boiled down: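 Co-culture of bronchial epithelial cells and dermal fibroblasts dosed with chemical; MCP-1 measured by ELISA 24 h later. Activity fitted in positive direction versus DMSO; cytotoxicity checked by SRB staining in parallel cultures.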

Read-out in assay [7]: Interleukin-8 (IL8), CXCL8 (gene 3576)
The assay is described as follows: BSK_MyoF_IL8: BioMAP Diversity Plus: MyoF Assay for Interleukin-8 (IL8) Biomarker Activity (AID 2284261). Conditions: primary human lung fibroblasts. A digest of the protocol: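 Lung fibroblasts (human primary) → chemical exposure → 24 h → IL-8 measured by ELISA. Signal increase scored versus DMSO control.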

Read-out in another assay: CD90, THY1 (gene 7070)
The assay is described as follows: BSK_BF4T_CD90: BioMAP Diversity Plus: BF4T Assay for CD90 Biomarker Activity (AID 2284262). Conditions: primary human bronchial epithelial cells with fibroblasts. A digest of the protocol:
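Co-culture of human bronchial epithelial cells and dermal fibroblasts, 24 h compound exposure. Cell-surface CD90 measured by ELISA relative to DMSO; parallel SRB total-protein staining for cytotoxicity.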

Read-out in assay [8]: Interleukin-8 (IL8), CXCL8 (gene 3576)
Briefly: BSK_BF4T_IL8: BioMAP Diversity Plus: BF4T Assay for Interleukin-8 (IL8) Biomarker Activity (AID 2284263). Conditions: primary human bronchial epithelial cells with fibroblasts. The method, boiled down: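 Human bronchial epithelial cells with dermal fibroblasts co-culture; IL-8 measured by ELISA 24 hours after dosing, fitted vs DMSO. Cytotoxicity tracked in parallel cultures by SRB total-protein staining.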

Read-out in assay [9]: Interleukin-1 alpha (IL1a), IL1A (gene 3552)
The assay is described as follows: BSK_BF4T_IL1a: BioMAP Diversity Plus: BF4T Assay for Interleukin-1 alpha (IL1a) Biomarker Activity (AID 2284264). Conditions: primary human bronchial epithelial cells with fibroblasts. A digest of the protocol:
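Human bronchial epithelial cells co-cultured with dermal fibroblasts, dosed and read at 24 h. Secreted/surface IL-1α quantified by ELISA; gain-of-signal fitted relative to DMSO baseline. Parallel SRB total-protein staining tracked cytotoxicity.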

Read-out in the next assay: Decorin, DCN (gene 1634)
Briefly: BSK_MyoF_Decorin: BioMAP Diversity Plus: MyoF Assay for Decorin Biomarker Activity (AID 2284265). Conditions: primary human lung fibroblasts. A digest of the protocol: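 ELISA readout of decorin, 24 h post-dosing; primary human lung fibroblast (MyoF) culture; gain-of-signal fit vs DMSO baseline.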

A short description of assay [10]: BSK_MyoF_SRB: Viability Assessment in the BioMAP Diversity Plus: MyoF Assay (AID 2284267).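 Also: total protein by SRB absorbance in parallel cultures as cytotoxicity measure.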 Conditions: primary human lung fibroblasts. A digest of the protocol: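 Cytotoxicity in primary human lung fibroblasts is gauged by SRB total-protein staining 24 h after dosing, with DMSO as the negative control.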
Read-out in assay [11]: Plasminogen activator inhibitor-1 (PAI1), SERPINE1 (gene 5054)
Briefly: BSK_KF3CT_PAI1: BioMAP Diversity Plus: KF3CT Assay for Plasminogen activator inhibitor-1 (PAI1) Biomarker Activity (AID 2284252). Conditions: primary human keratinocytes with fibroblasts. The method, boiled down:
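Signal is PAI-1 detected by ELISA in a human skin-derived keratinocyte/fibroblast co-culture, 24 h after dosing; DMSO served as negative control and baseline.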

Read-out in assay [12]: Collagen I, COL1A1 (gene 1277)
Briefly: BSK_hDFCGF_CollagenI: BioMAP Diversity Plus: hDFCGF Assay for Collagen I Biomarker Activity (AID 2284250). Conditions: primary human foreskin fibroblasts. A digest of the protocol: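 Cells were primary human foreskin fibroblasts treated for 24 h. Collagen I levels were then determined by ELISA and compared against DMSO controls.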

Read-out in assay [13]: Interleukin-8 (IL8), CXCL8 (gene 3576)
The assay is described as follows: BSK_KF3CT_IL8: BioMAP Diversity Plus: KF3CT Assay for Interleukin-8 (IL8) Biomarker Activity (AID 2284254). Conditions: primary human keratinocytes with fibroblasts. The method, boiled down:
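IL-8 read-out: ELISA, 24 h post-dose, human skin primary co-culture (keratinocytes + foreskin fibroblasts). DMSO = baseline; positive-direction fit.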

Read-out in assay [14]: Monocyte Chemoattractant Protein-1 (MCP1), CCL2 (gene 6347)
Briefly: BSK_IMphg_MCP1: BioMAP Diversity Plus: IMphg Assay for Monocyte Chemoattractant Protein-1 (MCP1) Biomarker Activity (AID 2284253). Conditions: primary human endothelial cells with macrophages. The method, boiled down: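 Human venular endothelial cells co-cultured with macrophages; MCP-1 measured by ELISA 24 hours post-dose and fitted against DMSO. Cytotoxicity monitored by SRB total-protein staining in parallel cultures.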

Read-out in another assay: KRT18 (gene 3875)
The assay is described as follows: BSK_BF4T_Keratin818: BioMAP Diversity Plus: BF4T Assay for Keratin 818 Biomarker Activity (AID 2284266). The settings on record: primary human bronchial epithelial cells with fibroblasts. The method, boiled down:
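Co-culture of human bronchial epithelial cells and dermal fibroblasts, chemical exposure 24 h. Keratin 8/18 measured by ELISA; positive-direction fit vs DMSO. SRB total protein run in parallel cultures for cytotoxicity.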

The structures appear in SMILES notation. “And” between values parts separate entries of the source, which are not always exact repeats. Equal values may be shown once. Some compounds were tested as several samples or in several runs, with calls that do not always agree. The source made the active and inactive calls. The calls were made as follows: active = hit-call score of the fitted dose curve at least 0.9, where 1 is the maximum; inactive = score below 0.9.

With `NC(O)(C(F)(F)F)C(F)(F)F`, the outcome in assay [1] is “inactive”; in assay [2], “inactive”; in assay [3], “inactive”; in assay [4], “inactive”; with CD69, CD69 (gene 969) it was “inactive”; in assay [5], “inactive”. The outcome in assay [6] was “inactive”; in assay [7], “inactive”; with CD90, THY1 (gene 7070) it was “inactive”; in assay [8] it was “inactive”; in [9], “inactive”; with Decorin, DCN (gene 1634), “inactive”. Moreover, in assay [10], the result was inactive.
Consider `O=C(O)C(F)(F)OC(F)(F)C(F)(F)OC(F)(F)C(F)(F)OC(F)(F)F`, for which the outcome in assay [1] is “inactive”; in [2], “inactive”; in assay [11] it was “inactive”; in assay [3] it was “inactive”; with CD69, CD69 (gene 969), “inactive”; in assay [5], “inactive”. Further, the outcome is “inactive” in [6]; “inactive” in [7]; “inactive” in the assay with CD90, THY1 (gene 7070); “inactive” in assay [8]; “inactive” in [9]; “inactive” with Decorin, DCN (gene 1634). Besides, the outcome in [10] was inactive.
For `C[Si](Cl)(Cl)CCC(F)(F)C(F)(F)C(F)(F)C(F)(F)C(F)(F)C(F)(F)F`, the outcome was “inactive” in assay [1]; “inactive” in assay [2]; “inactive” in assay [3]; “inactive” in assay [4]; “inactive” with CD69, CD69 (gene 969); “inactive” in [5]. For the same molecule, the outcome in assay [6] is “inactive”; in assay [7], “inactive”; with CD90, THY1 (gene 7070), “inactive”; in assay [8], “inactive”; in assay [9], “inactive”; in the assay with Decorin, DCN (gene 1634), “inactive”. In [10], the outcome was inactive.
Regarding `O=S(=O)(O)CCC(F)(F)C(F)(F)C(F)(F)C(F)(F)F`, the outcome was “inactive” in assay [1]; “inactive” in assay [2]; “inactive” in assay [12]; “inactive” in assay [13]; “inactive” in [3]; “inactive” with CD69, CD69 (gene 969). The outcome in assay [5] is “inactive”; in [6], “inactive”; in assay [7] it was “inactive”; with CD90, THY1 (gene 7070) it was “inactive”; in assay [8], “inactive”; in [9], “inactive”. The outcome was “inactive” with Decorin, DCN (gene 1634) and “inactive” in assay [10].
Consider `C=CC(=O)OCC(F)(F)C(F)(F)C(F)(F)COC(=O)C=C`, for which the AC50 – broadly, the concentration at which the activity in the assay is half-maximal – is 23.2 µM (active) and 22.2 µM (active) in assay [1]; 7.91 µM (active) and 8.05 µM (active) in assay [2]; 47.1 µM (active) and 48 µM (active) in assay [3]; 14.2 µM (active) and 14.7 µM (active) in assay [4]; 54.8 µM (active) and 44 µM (active) with CD69, CD69 (gene 969); 14.8 µM (active) and 17 µM (active) in [5]. The AC50 was 15.3 µM (active) and 11.7 µM (active) in [6]; 16.5 µM (active) and 14.3 µM (active) in assay [7]; 8.59 µM (active) with CD90, THY1 (gene 7070); 10.8 µM (active) in [8]; 40.5 µM (active) and 41.3 µM (active) in assay [9]; 12.2 µM (active) and 9.13 µM (active) with Decorin, DCN (gene 1634). The half-maximal activity concentration (AC50) in assay [10] was 10.6 µM (active). The outcome is “inactive” with CD90, THY1 (gene 7070) and “inactive” in assay [8].
Regarding `O=C(Cl)C(F)(F)C(F)(F)C(F)(F)C(F)(F)C(F)(F)C(F)(F)C(F)(F)F`, the outcome in assay [1] was “inactive”; in assay [2] it was “inactive”; in assay [14], “inactive”; in assay [3] it was “inactive”; in [4], “inactive”; in the assay with CD69, CD69 (gene 969), “inactive”. In addition, the outcome in assay [5] is “inactive”; in [6], “inactive”; in assay [7], “inactive”; with CD90, THY1 (gene 7070), “inactive”; in assay [8] it was “inactive”; in assay [9], “inactive”. Further, the outcome with Decorin, DCN (gene 1634) is “inactive”; with KRT18 (gene 3875), “inactive”; in assay [10] it was “inactive”. In addition, the AC50 was 52.9 µM (active) in assay [14] and 237 nM (active) in assay [3].

The values are drawn from PubChem BioAssay (EPA / NIEHS).
